hgDAF-12 ag – H. glycines DAF-12 receptor agonists, primary screen, cell-based, luminescence, HEK293, GAL4 fusion, UAS-luciferase; Nuclear hormone receptor DAF-12 (Heterodera glycines), GAL4 fusion; HEK293 GAL4-hgDAF12 UAS-luciferase reporter, agonist luminescence; normalized to butyrate control; activation, % at 6.8 µM; actives 1.8% (n = 370,000);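 active = activation above a cutoff set at the mean of all screened compounds plus 3 SD, cut at about 10% in these data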;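 note: 0% = DMSO wells and 100% = sodium butyrate wells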
hcDAF12 agonist – H. contortus DAF-12 nuclear receptor activators, primary screen, cell-based, luminescence, HEK293, lit1-tk-luc reporter | HEK293 hcDAF-12 lit1-tk-luc reporter; 0% DMSO, 100% Δ7-dafachronic acid | activation, % at 6.8 µM | actives 1.4% (n = 370,000) | AID 652067, 2013;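 active = activation above the mean of all tested compounds plus 3 SD, cut at about 5.5% in these data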;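 note: 100% = response to 3 µM Δ7-dafachronic acid high control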
DAX1 inh-1 – DAX1 (NR0B1) inhibitors, primary screen, cell-based, HEK293, Gal4-DAX1, luciferase luminescence. Nuclear receptor subfamily 0 group B member 1 (Homo sapiens), P51843. HEK293 Gal4-DAX1 luciferase reporter. inhibition, % at 6.75 µM. actives 0.99% (n = 340,000);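 active = inhibition above the mean over all tested compounds plus 3 SD, cut at about 4.2% in these data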;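 note: 0% = DAX1-transfected cells with DMSO and 100% = empty-vector control cells with DMSO; inhibition shows as a rise in luminescence from relieved DAX1 repression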
Target sequence (P51843 207-470 limits assumed): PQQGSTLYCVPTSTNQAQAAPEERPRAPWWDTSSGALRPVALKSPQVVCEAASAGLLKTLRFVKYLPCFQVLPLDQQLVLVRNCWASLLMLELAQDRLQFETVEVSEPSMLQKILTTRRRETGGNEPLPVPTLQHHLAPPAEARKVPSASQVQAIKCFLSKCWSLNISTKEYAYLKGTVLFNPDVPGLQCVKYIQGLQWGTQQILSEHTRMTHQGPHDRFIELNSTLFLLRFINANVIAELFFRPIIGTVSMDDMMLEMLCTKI
DAX1 inh-2 – DAX1 (NR0B1) inhibitors on StAR promoter, primary screen, cell-based, luminescence, SF-1 (NR5A1), full-length DAX-1; HEK293T StAR-luciferase reporter, SF-1/DAX-1 repression relief; inhibition, % at 6.8 µM; actives 1.1% (n = 370,000);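 active = inhibition above the mean over all tested compounds plus 3 SD, cut at about 3.6% in these data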;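 note: 0% = DAX-1 cells with DMSO and 100% = cells lacking DAX-1 with DMSO; higher inhibition means more luminescence from relief of DAX-1 repression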
ssDAF12 agonist – S. stercoralis DAF-12 nuclear receptor activators, primary screen, cell-based, luminescence, HEK293, GRIP1 co-expression, lit1-tk-luc. HEK293 ssDAF-12/GRIP1 lit1-tk-luc reporter; % of 3 µM dafachronic acid response. AID 652126, 2013. Nuclear hormone receptor DAF-12 (Strongyloides stercoralis). actives 1% (n = 370,000). activation, % at 6.8 µM;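 active = activation above the mean over all tested compounds plus 3 SD, cut at about 0.9% in these data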;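 note: 0% = DMSO-only wells and 100% = 3 µM delta7-dafachronic acid wells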
hgDAF12 ag – H. glycines DAF-12 receptor agonists, confirmation, cell-based, luminescence, HEK293, GAL4-LBD fusion | shares compounds with hgDAF-12 ag | HEK293 GAL4-hgDAF12 luciferase reporter, agonist mode; percent of butyrate response | activation, % at 6.8 µM | actives 80% (n = 3,300) | AID 743050, 2013;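 active = mean activation over triplicate wells above the hit cutoff derived from the earlier primary screen, cut at about 11% in these data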;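 note: 0% = DMSO low control and 100% = 2 mM sodium butyrate high control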
LXR ag 2 – LXR agonists, Gal4 luciferase reporter, confirmation, counter-screen for hgDAF-12 agonist project, cell-based, luminescence, HEK293, H. glycines campaign; shares compounds with hgDAF-12 ag; 3,300 tested, under 10 active; 24 h; activation, % at 6.8 µM;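 active = mean activation of the triplicate above a set limit carried over from the primary screen, none filed active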
The depositor's hits bear a star. Compounds with a hit are over-represented: about 4.1% of the library has one in this group of screens.

For COc1cc(OC)c(C2=NOC(C(=O)N3CCc4ccccc4C3)C2)cc1Cl (stereo unspecified) the results were hgDAF-12 ag 14.4*, hcDAF12 agonist -1.1, DAX1 inh-1 0.4, DAX1 inh-2 0.5, ssDAF12 agonist -1.1, hgDAF12 ag -3.8 and LXR ag 2 0.0.
For COc1ccc(/C=C2\SC(=O)N(CCc3nnc(N)s3)C2=O)cc1 the results were hgDAF-12 ag 16.0*, hcDAF12 agonist 3.7, DAX1 inh-1 1.6, DAX1 inh-2 4.1*, ssDAF12 agonist 0.7, hgDAF12 ag 10.3 and LXR ag 2 0.8.
`CC(=O)c1ccc(NC(=O)c2noc3c2CCCCC3)cc1` gave hgDAF-12 ag 13.8*, hcDAF12 agonist 2.4, DAX1 inh-1 2.4, DAX1 inh-2 3.8*, ssDAF12 agonist 0.8, hgDAF12 ag 17.1* and LXR ag 2 0.8.
For COc1ccc(CN(CCN2CCOCC2)C(=O)c2ccccc2C)cc1OC the results were hgDAF-12 ag 0.0, hcDAF12 agonist -2.6, DAX1 inh-2 -0.1 and ssDAF12 agonist -0.7.
`CN(C)c1ccc(NC(=O)/C=C/c2ccccc2Cl)cc1` gave hgDAF-12 ag 18.2*, hcDAF12 agonist 3.8, DAX1 inh-1 0.0, DAX1 inh-2 2.2, ssDAF12 agonist -1.0, hgDAF12 ag 13.6* and LXR ag 2 0.6.
Screening O=C(COc1ccccc1[N+](=O)[O-])Nc1ccc(Br)cc1 returned hgDAF-12 ag 16.4*, hcDAF12 agonist 3.3, DAX1 inh-1 6.8*, DAX1 inh-2 2.5, ssDAF12 agonist 0.6, hgDAF12 ag 11.3* and LXR ag 2 0.4.
For C/C(=N\NC(=O)c1ccoc1C)c1ccccc1 the results were hgDAF-12 ag 13.8*, hcDAF12 agonist 5.6*, DAX1 inh-2 3.9*, ssDAF12 agonist 0.6, hgDAF12 ag 11.2* and LXR ag 2 0.6.
`CC(=O)Nc1ccc(C(=O)Nc2nc(-c3ccccn3)cs2)cc1` gave hgDAF-12 ag 4.9, hcDAF12 agonist 2.9, DAX1 inh-1 -0.5, DAX1 inh-2 0.4 and ssDAF12 agonist -0.8.
CC(=O)N1CCC(=NNC(=O)c2cccs2)CC1 was read as hgDAF-12 ag 14.4*, hcDAF12 agonist 5.2, DAX1 inh-1 5.3*, DAX1 inh-2 4.0*, ssDAF12 agonist 0.3, hgDAF12 ag 8.6 and LXR ag 2 0.2.
For COC(=O)C1=C(C)N(Cc2ccc(C(F)(F)F)cc2)C(=NCc2ccc3c(c2)OCO3)NC1c1cccc(Cl)c1 (stereo unspecified) the results were hgDAF-12 ag -0.7, hcDAF12 agonist -2.8, DAX1 inh-2 -1.7 and ssDAF12 agonist -1.4.
CC(=O)Nc1ccc2c(c1)C(=O)c1ccccc1C2=O was read as hgDAF-12 ag 14.3*, hcDAF12 agonist 6.5*, DAX1 inh-1 2.1, DAX1 inh-2 2.5, ssDAF12 agonist 0.5, hgDAF12 ag 17.7* and LXR ag 2 0.8.
Screening CCOCC(=O)NC1CCc2cc(OC)c(OC)c(OC)c2-c2ccc(SC)c(=O)cc21 (stereo unspecified) returned hgDAF-12 ag -4.2, hcDAF12 agonist 0.6, DAX1 inh-1 -0.5, DAX1 inh-2 3.5 and ssDAF12 agonist -0.9.
For CNc1nc2c(-c3ccc(Cl)cc3)nnn2c2ccccc12 the results were hgDAF-12 ag 2.3, hcDAF12 agonist 2.6, DAX1 inh-1 0.1, DAX1 inh-2 0.2 and ssDAF12 agonist -0.6.
COc1ccc(C(=O)CC(C#N)c2ccc3c(c2)OCO3)cc1OC (stereo unspecified) was read as hgDAF-12 ag 0.2, hcDAF12 agonist -0.8, DAX1 inh-1 -1.5, DAX1 inh-2 -2.0 and ssDAF12 agonist -1.5.
For CN(C)c1cccc(/C=C2\CC3(OC(=O)c4ccccc4)CCCN2C3)c1 (stereo unspecified) the results were hgDAF-12 ag 22.4*, hcDAF12 agonist -1.3, DAX1 inh-2 0.5, ssDAF12 agonist -0.6, hgDAF12 ag 0.2 and LXR ag 2 0.0.
CNC(=S)N/N=C/c1ccc2c(c1)OCCO2 was read as hgDAF-12 ag 5.0, hcDAF12 agonist -0.4, DAX1 inh-1 2.1, DAX1 inh-2 0.5 and ssDAF12 agonist -0.9.
For CC(C)CCNC(=O)[C@@H](Cc1ccccc1)NC(=O)[C@H]1O[C@@H](n2ccc(=O)[nH]c2=O)[C@H](O)[C@@H]1O the results were hgDAF-12 ag 3.9, hcDAF12 agonist 1.7, DAX1 inh-2 -0.2 and ssDAF12 agonist 0.3.
For Cc1ccc(Cl)c(OCC(=O)Nc2ccc3c(c2)OCCO3)c1 the results were hgDAF-12 ag 13.8*, hcDAF12 agonist 1.0, DAX1 inh-1 4.0, DAX1 inh-2 1.8, ssDAF12 agonist -0.9, hgDAF12 ag 15.3* and LXR ag 2 0.7.
`CCOC(=O)COn1c(=O)c(-c2ccc(F)cc2)[n+]([O-])c2ccccc21` gave hgDAF-12 ag 0.5, hcDAF12 agonist -0.8, DAX1 inh-1 1.4, DAX1 inh-2 0.5 and ssDAF12 agonist -0.9.
`CC(CCc1ccccc1)NC(=O)CN1CCOc2ccccc21` (stereo unspecified) gave hgDAF-12 ag 0.6, hcDAF12 agonist 3.4, DAX1 inh-1 0.2, DAX1 inh-2 -0.5 and ssDAF12 agonist 0.4.
For COc1ccc(OC)c(S(=O)(=O)Nc2ccc(C(=O)Nc3cc(C)on3)cc2)c1 the results were hgDAF-12 ag 16.0*, hcDAF12 agonist 0.3, DAX1 inh-2 -1.3, ssDAF12 agonist -1.5, hgDAF12 ag -0.5 and LXR ag 2 0.0.
For COc1ccc(/C(N)=N/OC(=O)c2ccco2)cc1OC the results were hgDAF-12 ag 17.8*, hcDAF12 agonist 1.9, DAX1 inh-1 2.3, DAX1 inh-2 3.3, ssDAF12 agonist -0.1, hgDAF12 ag 12.6* and LXR ag 2 0.3.
`Cc1ccccc1C(=O)NC1CCCCCCC1` gave hgDAF-12 ag 14.6*, hcDAF12 agonist 3.6, DAX1 inh-1 2.4, DAX1 inh-2 1.6, ssDAF12 agonist 1.0*, hgDAF12 ag 12.2* and LXR ag 2 0.7.
`Cc1nc2cc(NC(=O)Nc3ccc(Br)cc3)ccc2o1` gave hgDAF-12 ag 13.4*, hcDAF12 agonist 2.1, DAX1 inh-1 0.8, DAX1 inh-2 1.1, ssDAF12 agonist -0.8, hgDAF12 ag 9.7 and LXR ag 2 0.7.
